Measured values as given in PubChem BioAssay (NCATS).
Records with an inconclusive call do not appear. Entries that show only a call come without a potency. Active and inactive are the calls of the source. Calls follow the shape of the dose curve; as a rule, active = well fitted curve in the direction sought with a large enough effect; inconclusive = small, poorly fitted or top-dose-only effect, or another doubt; inactive = no such curve, though single readings can be large; an effect the other way counts as inactive or inconclusive.

Key:
[1] = MultiTox-Fluor Cytotoxicity Assay - LYMP1-002 - Dead Cells (AID 960); also: nearly all actives have a fitted effect of over 60% in size; also: potency is read from the fitted curve at half-maximal effect
How it was run: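 Acute cytotoxicity in a human lymphoblastoid line is scored as rising dead-cell protease signal after 16 hr exposure at 37 C, measured fluorometrically (485/520).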

[2] = MultiTox-Fluor Cytotoxicity Assay - LYMP1-003 - Dead Cells (AID 961);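 also: cells exposed to compound for 16 h at 37 °C; nearly all actives have a fitted effect of over 70% in size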
How it was run: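 Acute toxicity is scored as increased dead-cell protease activity in human lymphoblastoid LYMP1-003 cells after 16 h compound exposure in complete culture medium. Activity is normalized to DMSO basal and 15 uM tetraoctylammonium bromide as full response.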

[3] = Cell Viability - LYMP1-003 - Assay at 24 hr (AID 963); also: potency is read from the fitted curve at half-maximal effect
How it was run: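 Acute toxicity in LYMP1-003 lymphoblastoid cells: 24 hr compound treatment at 37 C, ATP measured with CellTiter-Glo after 30 min at room temperature. AC50 derived by fitting the Hill equation to qHTS titrations.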

[4] = Cell Viability - LYMP1-003 - Assay at 40 hr (AID 964); also: nearly all actives have a fitted effect of over 60% in size; also: potency is read from the fitted curve at half-maximal effect
How it was run: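 This qHTS cytotoxicity screen treats human lymphoblastoid cells (LYMP1-003) with compounds for 40 hr and quantifies cellular ATP via luciferase luminescence.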

[5] = Cell Viability - LYMP2-003 (AID 965);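 also: cells exposed to compounds for 24 h before reading; nearly all actives have a fitted effect of over 50% in size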; also: potency is read from the fitted curve at half-maximal effect
How it was run: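 Acute cytotoxicity is scored as a concentration-dependent drop in intracellular ATP, measured by luciferase luminescence in human lymphoblastoid cells treated for 24 hours at 37 C. AC50 values derive from Hill-equation modelling.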

[6] = Cell Viability - LYMP2-004 (AID 966); also: nearly all actives have a fitted effect of over 65% in size; also: potency is read from the fitted curve at half-maximal effect
How it was run: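 Acute toxicity is scored as a concentration-dependent drop in intracellular ATP, quantified by luciferase luminescence, in human lymphoblastoid cells exposed to compound for 24 hr. AC50 derives from Hill-equation modelling.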

[7] = Cell Viability - LYMP2-005 (AID 967); also: potency is read from the fitted curve at half-maximal effect
How it was run: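 qHTS viability screen in LYMP2-005 cells: 24 h at 37 C with compound, ATP luminescence via CellTiter-Glo, AC50 from Hill curves.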

[8] = Cell Viability - LYMP2-009 (AID 968); also: nearly all actives have a fitted effect of over 55% in size; also: potency is read from the fitted curve at half-maximal effect
[9] = Cell Viability - LYMP2-011 (AID 969); also: nearly all actives have a fitted effect of over 60% in size; also: potency is read from the fitted curve at half-maximal effect
How it was run: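 Acute toxicity is scored as a concentration-dependent drop in intracellular ATP of a human lymphoblastoid line after 24 hr treatment. Values are AC50s modeled with the Hill equation.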

[10] = Cell Viability - LYMP2-013 (AID 970); also: nearly all actives have a fitted effect of over 55% in size; also: potency is read from the fitted curve at half-maximal effect
How it was run: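 Acute toxicity was measured in human lymphoblastoid cells (2500/well) exposed to compound titrations for 24 hr, with ATP luminescence (CellTiter-Glo) as read-out and AC50 fitted by Hill equation.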

[11] = Cell Viability - LYMP2-015 (AID 971); also: nearly all actives have a fitted effect of over 55% in size; also: potency is read from the fitted curve at half-maximal effect
How it was run: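 Acute toxicity was scored as a concentration-dependent drop in intracellular ATP in lymphoblastoid cells after 24 hr compound exposure in complete medium. Detection used CellTiter-Glo luciferase luminescence.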

[12] = Cell Viability - LYMP2-017 (AID 972);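 also: cells exposed to compound for 24 hours at 37 °C; nearly all actives have a fitted effect of over 55% in size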; also: potency is read from the fitted curve at half-maximal effect
How it was run: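 Steps: plate 2500 lymphoblastoid cells per well; incubate 5 hr at 37 C; add compound across a concentration series and incubate 24 hr at 37 C; add CellTiter-Glo and read luminescence after 30 min at room temperature; fit Hill curves for AC50.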

[13] = Cell Viability - LYMP2-019 (AID 973); also: nearly all actives have a fitted effect of over 55% in size; also: potency is read from the fitted curve at half-maximal effect
How it was run: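 Cells plated at 2500/well and allowed 5 hr at 37 C before compound addition. After 24 hr incubation, CellTiter-Glo reagent was added, plates sat 30 min at room temperature, and luminescence was recorded.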

[14] = Cell Viability - LYMP2-021 (AID 974); also: potency is read from the fitted curve at half-maximal effect
How it was run: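 Concentration-response cytotoxicity in a human lymphoblastoid line: 24 hr treatment at 37 C in complete culture medium, tetraoctylammonium bromide as positive control, luminescent ATP quantitation as viability measure.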

[15] = Cell Viability - LYMP2-023 (AID 975); also: potency is read from the fitted curve at half-maximal effect
How it was run: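 Concentration-dependent drop in intracellular ATP measures acute cytotoxicity in a human lymphoblastoid line treated for 24 hours in complete culture medium. AC50 values are taken from Hill-equation fits of qHTS data.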

[16] = Cell Viability - LYMP2-025 (AID 976); also: potency is read from the fitted curve at half-maximal effect
How it was run: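 In qHTS format, LYMP2-025 lymphoblastoid cells in complete culture medium received compound for 24 hr; ATP-based CellTiter-Glo signal gave viability, with AC50 derived by Hill equation.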

[17] = Cell Viability - LYMP2-002 (AID 977); also: potency is read from the fitted curve at half-maximal effect
How it was run: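 Luminescent ATP readout (CellTiter-Glo, 30 min room temperature) after 24 h compound exposure at 37 C of a human lymphoblastoid line, 2500 cells/well. AC50 values derived by standard Hill fitting of qHTS concentration-response data.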

[18] = Cell Viability - LYMP2-006 (AID 978); also: nearly all actives have a fitted effect of over 60% in size; also: potency is read from the fitted curve at half-maximal effect
How it was run: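 Concentration-dependent loss of intracellular ATP in a human lymphoblastoid line after 24 hr treatment at 37 C was measured by CellTiter-Glo luminescence, with AC50 values obtained from standard Hill-equation modelling.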

[19] = Cell Viability - LYMP2-008 (AID 980); also: nearly all actives have a fitted effect of over 60% in size; also: potency is read from the fitted curve at half-maximal effect
How it was run: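 Acute cytotoxicity is scored as concentration-dependent loss of cellular ATP in a human lymphoblastoid line after 24 hr treatment at 37 C. ATP is quantified by luciferase luminescence.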

[20] = Cell Viability - LYMP2-010 (AID 981); also: potency is read from the fitted curve at half-maximal effect
How it was run: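 Acute toxicity is scored as a concentration-dependent loss of cellular ATP in human lymphoblastoid cells after 24 hr compound exposure in complete medium. Tetraoctylammonium bromide is the positive control.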

| Structure (SMILES) | Potency [1] | outcome [2] | Potency [3] | Potency [4] | Potency [5] | Potency [6] | Potency [7] | Potency [8] | Potency [9] | Potency [10] | Potency [11] | Potency [12] | Potency [13] | Potency [14] | Potency [15] | Potency [16] | Potency [17] | Potency [18] | Potency [19] | Potency [20] |
| --- | --- | --- | --- | --- | --- | --- | --- | --- | --- | --- | --- | --- | --- | --- | --- | --- | --- | --- | --- | --- |
| CC1=NN(c2ccccc2)C(=O)C1 | inactive | inactive | inactive | inactive | inactive | inactive | inactive | inactive | inactive | inactive | inactive | inactive | inactive | inactive | inactive | inactive | inactive | inactive | inactive | inactive |
| Cc1noc(NS(=O)(=O)c2ccc(N)cc2)c1C | inactive | inactive | inactive | inactive | inactive | inactive | inactive | inactive | inactive | inactive | inactive | inactive | inactive | inactive | inactive | inactive | inactive | inactive | inactive | inactive |
| COc1ccc2cc3[n+](cc2c1OC)CCc1cc2c(cc1-3)OCO2 |  | inactive | inactive |  | inactive | inactive |  |  | inactive |  |  |  |  |  | inactive | inactive | inactive |  |  |  |
| Cc1nnc(NS(=O)(=O)c2ccc(N)cc2)s1 | inactive | inactive | inactive | inactive | inactive | inactive | inactive | inactive | inactive | inactive | inactive | inactive | inactive | inactive | inactive | inactive | inactive | inactive | inactive | inactive |
| CN(C)c1ccc(C(=C2C=CC(=[N+](C)C)C=C2)c2ccc(N(C)C)cc2)cc1 | 3.98 µM (active) |  | 7.94 µM (active) | 2.51 µM (active) | 3.16 µM (active) | 1.58 µM (active) | 2.51 µM (active) | 2.51 µM (active) | 2.51 µM (active) | 3.98 µM (active) | 2.51 µM (active) | 3.98 µM (active) | 3.16 µM (active) | 2.51 µM (active) | 3.16 µM (active) | 6.31 µM (active) | 2.51 µM (active) | 3.16 µM (active) | 2 µM (active) | 1.26 µM (active) |
| N=C(N)c1ccc(OCCCCCOc2ccc(C(=N)N)cc2)cc1 | inactive | inactive | inactive | 39.8 µM (active) | inactive | inactive |  | inactive |  |  |  |  |  |  | inactive | inactive |  |  |  | 39.8 µM (active) |
| CCc1cc(C(N)=S)ccn1 | inactive | inactive | inactive | inactive | inactive | inactive | inactive | inactive | inactive | inactive | inactive | inactive | inactive | inactive | inactive | inactive | inactive | inactive | inactive | inactive |
| Cc1ncc([N+](=O)[O-])n1CCO | inactive | inactive | inactive | inactive | inactive | inactive | inactive | inactive | inactive | inactive | inactive | inactive | inactive | inactive | inactive | inactive | inactive | inactive | inactive | inactive |
| NC(N)=NC(N)=NCCc1ccccc1 | inactive | inactive | inactive | inactive | inactive |  |  | inactive | inactive | inactive |  | inactive |  | inactive | inactive | inactive | inactive | inactive | inactive | inactive |
| NNC(=O)c1ccncc1 | inactive | inactive | inactive | inactive | inactive | inactive | inactive | inactive | inactive | inactive | inactive | inactive | inactive | inactive | inactive | inactive | inactive | inactive | inactive | inactive |
| Cc1cc(NS(=O)(=O)c2ccc(N)cc2)no1 | inactive | inactive | inactive | inactive | inactive | inactive | inactive | inactive | inactive | inactive | inactive | inactive | inactive | inactive | inactive | inactive | inactive | inactive | inactive | inactive |
| CC[C@H](C)C(=O)O[C@H]1C[C@@H](C)C=C2C=C[C@H](C)[C@H](CC[C@@H]3C[C@@H](O)CC(=O)O3)[C@H]21 |  | inactive | inactive |  |  |  |  | inactive | inactive | inactive | inactive | inactive | inactive | inactive | inactive | inactive | inactive |  | inactive |  |
| Cc1ccnc2c1NC(=O)c1cccnc1N2C1CC1 | inactive | inactive | inactive | inactive | inactive | inactive | inactive | inactive | inactive | inactive | inactive | inactive | inactive | inactive | inactive | inactive | inactive | inactive | inactive | inactive |
| CC(=O)[C@H]1CC[C@H]2[C@@H]3CCC4=CC(=O)CC[C@]4(C)[C@H]3CC[C@]12C | 15.8 µM (active) |  |  |  |  |  |  |  |  |  |  |  |  |  |  |  |  | inactive |  |  |
| C[C@]12C=CC(=O)C=C1CC[C@@H]1[C@@H]2C(=O)C[C@@]2(C)[C@H]1CC[C@]2(O)C(=O)CO | inactive | inactive | inactive | inactive | inactive | inactive | inactive | inactive | inactive | inactive | inactive | inactive | inactive | inactive | inactive | inactive | inactive | inactive | inactive | inactive |
| O=C(N[C@H](CO)[C@H](O)c1ccc([N+](=O)[O-])cc1)C(Cl)Cl | inactive | inactive | inactive | inactive | inactive | inactive | inactive | inactive | inactive | inactive | inactive | inactive | inactive | inactive | inactive | inactive | inactive | inactive | inactive | inactive |
| O=C(O)c1cc(=O)[nH]c(=O)[nH]1 | inactive | inactive | inactive | inactive | inactive | inactive | inactive | inactive | inactive | inactive | inactive | inactive | inactive | inactive | inactive | inactive | inactive | inactive | inactive | inactive |
